Experimental data: PubChem BioAssay (EPA / NIEHS)
Inconclusive results are not listed. Active and inactive are the calls of the source. The calls were made as follows, unless noted: active = hit-call score of the fitted dose curve at least 0.9, where 1 is the maximum; inconclusive = response in the unintended direction; inactive = score below 0.9.

What was measured:
[1] = target: Thyroid hormone receptor alpha (Rattus norvegicus) + Thyroid hormone receptor beta (Rattus norvegicus) (UniProt P18113+P63059); assay: TOX21_TR_LUC_GH3_Agonist_Followup: Tox21 GH3 Thyroid Hormone Receptor Agonism Luciferase Follow-Up Assay (AID 2283939)
Outline: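 Rat GH3 cells (1,500/well) in serum-free assay medium, treated with 15-point series, 92 uM to 5 nM final, for 24 h at 37C. Luciferase via ONE-Glo luminescence; gain of signal fitted against DMSO, T3 positive control.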

THRA (gene 7067) = THRA (gene 7067) (UniProt P10827); assay: TOX21_TRA_COA_Agonist_Followup_ratio: Tox21 Thyroid Hormone Receptor alpha Agonism through Coactivator Recruitment Follow-Up Assay, Ratio (AID 2283948; active = hit-call score of the fitted dose curve at least 0.9, where 1 is the maximum; inactive = score below 0.9)
Outline: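 GST-TRa LBD 2.5 nM + 0.10% BSA + cpd; add fluorescein-SRC-2 200 nM, Tb-anti-GST 2 nM. TR-FRET ex 340, em 520/495 ratio. Norm: DMSO 0%, T3 100%; gain-of-signal fit.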

THRB (gene 7068) [2] = target: THRB (gene 7068) (UniProt P10828); assay: TOX21_TRB_COA_Agonist_Followup_ratio: Tox21 Thyroid Hormone Receptor beta Agonism through Coactivator Recruitment Follow-Up Assay, Ratio (AID 2283963; active = hit-call score of the fitted dose curve at least 0.9, where 1 is the maximum; inactive = score below 0.9)
Outline: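 First, the GST-fused TRβ ligand-binding domain (5.0 nM) was incubated with test compound in 0.10% BSA. Next, fluorescein-tagged SRC-2 peptide (200 nM) and terbium anti-GST antibody (2 nM) were added. Finally, TR-FRET emission ratios were normalized against DMSO and T3 controls.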

[3] = target: Retinoic acid receptor RXR-alpha (Homo sapiens) (UniProt P19793); assay: TOX21_TR_RXR_BLA_Agonist_Followup_ratio: Tox21 Thyroid Hormone Receptor beta Retinoid X Receptor alpha (RXRa) Agonism Beta-lactamase (BLA) Follow-Up Assay, Ratio (AID 2283968)
Outline: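 RXRa-UAS-bla HEK293T cells (GAL4 beta-lactamase reporter) were treated with compounds at 11 concentrations in triplicate for 16 h at 37C/5% CO2, then loaded with CCF4-AM substrate for 2 h at room temperature; activity is the 460:530 nm ratio versus DMSO baseline.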

[4] = TOX21_TR_RXR_BLA_Agonist_Followup_viability: Viability Assessment in the Tox21 Thyroid Hormone Receptor beta Retinoid X Receptor alpha (RXRa) Agonism Beta-lactamase (BLA) Follow-Up Assay (AID 2283970)
Outline: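 RXRa-UAS-bla HEK293T cells seeded at 2,500/well in phenol red-free DMEM with 2% charcoal-stripped FBS, exposed to compound 16h at 37C/5% CO2 in qHTS. Viability read by CellTiter-Glo ATP luminescence; bidirectional fitting against DMSO baseline, signal loss indicating cytotoxicity.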

[5] = TOX21_PR_BLA_Followup_Antagonist_viability: Viability Assessment in the Tox21 HEK293 Progesterone Receptor (PR) Antagonism Beta-lactamase Follow-Up Assay (AID 2283936);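 also: hits lower the luminescence signal meaning cytotoxicity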
Outline: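 PR-UAS-bla HEK293T cells (3,000/well, 2% charcoal-stripped FBS) given compound plus R5020 agonist, 16 h at 37C. CellTiter-Glo added after bla read, 30 min at room temperature; luminescence loss indicates cytotoxicity.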

PGR (gene 5241) [6] = target: PGR (gene 5241) (UniProt P06401); assay: TOX21_PR_LUC_Followup_Agonist: Tox21 HEK293 Progesterone Receptor (PR) Agonism Luciferase Follow-Up Assay (AID 2283937; active = hit-call score of the fitted dose curve at least 0.9, where 1 is the maximum; inactive = score below 0.9)
Outline: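 HEK293-PR-A-luc cells, pre-cultured 5 days in medium with 10% charcoal-stripped FBS, were seeded at 3,000 cells/well, rested 5 h at 37C, then exposed to compounds 16 h at 37C; luciferase read by ONE-Glo luminescence after 30 min.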

PGR (gene 5241) [7] = target: PGR (gene 5241) (UniProt P06401); assay: TOX21_PR_LUC_Followup_Antagonist: Tox21 HEK293 Progesterone Receptor (PR) Antagonism Luciferase Follow-Up Assay (AID 2283938);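 also: curve fitted upward as signal gain over DMSO baseline despite antagonist label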
Outline: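 Luminescence from ONE-Glo reagent, measured after 30 min at room temperature, served as readout. Cells (HEK293 carrying PR-A-luc) had been treated 16 h at 37C with DMSO-dissolved compounds. Activity was fitted against DMSO controls.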

[8] = TOX21_PR_LUC_Followup_Antagonist_viability: Viability Assessment in the Tox21 HEK293 Progesterone Receptor (PR) Antagonism Luciferase Follow-Up Assay (AID 2283940)
Outline: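 HEK293-PR-A-luc cells, precultured 5 days in assay medium with 10% charcoal-stripped FBS, were seeded at 3,000 cells/well, treated with compounds in DMSO for 16 h at 37C, and viability was read as cellular ATP by CellTiter-Glo luminescence.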

[9] = TOX21_PR_LUC_Followup_Agonist_viability: Viability Assessment in the Tox21 HEK293 Progesterone Receptor (PR) Agonism Luciferase Follow-Up Assay (AID 2283941);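 also: loss of signal means cytotoxicity so actives lower viability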
Outline: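 HEK293-PR-A-luc cells, pre-cultured 5 days in 10% charcoal-stripped FBS, were seeded at 3,000 cells/well, rested 5 h at 37C, then given compound in DMSO for 16 h at 37C. Cellular ATP was read by CellTiter-Glo luminescence; signal loss indicates cytotoxicity.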

[10] = TOX21_TRB_BLA_Agonist_Followup_viability: Viability Assessment in the Tox21 Thyroid Hormone Receptor beta Agonism Beta-lactamase (BLA) Follow-Up Assay (AID 2283956)
Outline: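 TRb-bla HEK293T cells (GAL4-DBD/human TRb LBD) in 2% charcoal-stripped FBS medium were exposed 18 h at 37C to 11 concentrations in triplicate. CellTiter-Glo ATP luminescence was read after 30 min at room temperature, with bidirectional fitting against DMSO.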

[11] = CCTE_Harrill_HTTr_Viability_DMEM_6hr: (Pilot) CCTE's 6-hour Cell Viability Assessment for the High-Throughput Transcriptomics (HTTr) Platform, in MCF-7 cells cultured in DMEM + 10% fetal bovine serum, Harrill Lab (AID 2283973; active = hit-call score of the fitted dose curve at least 0.9, where 1 is the maximum; inactive = score below 0.9)
Outline: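 MCF-7 cells in DMEM + 10% FBS, eight-point dilution series, 6 h exposure. Membrane integrity by propidium iodide exclusion with high-content imaging; bidirectional fit versus DMSO.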

[12] = CCTE_Harrill_HTTr_Viability_DMEM_12hr: (Pilot) CCTE's 12-hour Cell Viability Assessment for the High-Throughput Transcriptomics (HTTr) Platform, in MCF-7 cells cultured in DMEM + 10% fetal bovine serum, Harrill Lab (AID 2283974; active = hit-call score of the fitted dose curve at least 0.9, where 1 is the maximum; inactive = score below 0.9)
Outline: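 MCF-7 cells in DMEM + 10% FBS exposed 12 h to an eight-point dilution series; membrane integrity scored by propidium iodide exclusion with high-content imaging, bidirectional fitting versus DMSO.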

[13] = CCTE_Harrill_HTTr_Viability_DMEM_24hr: (Pilot) CCTE's 24-hour Cell Viability Assessment for the High-Throughput Transcriptomics (HTTr) Platform, in MCF-7 cells cultured in DMEM + 10% fetal bovine serum, Harrill Lab (AID 2283975; active = hit-call score of the fitted dose curve at least 0.9, where 1 is the maximum; inactive = score below 0.9)
Outline: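 MCF-7 cells in DMEM with 10% FBS exposed for 24 hours to an eight-point dilution series. Membrane integrity by propidium iodide exclusion with high content imaging; bidirectional fit against DMSO.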

[14] = CCTE_Harrill_HTTr_Viability_PRF_DMEM_6hr: (Pilot) CCTE's 6-hour Cell Viability Assessment for the High-Throughput Transcriptomics (HTTr) Platform, in MCF-7 cells cultured phenol red-free DMEM + 10% charcoal-stripped fetal bovine serum, Harrill Lab (AID 2283976; active = hit-call score of the fitted dose curve at least 0.9, where 1 is the maximum; inactive = score below 0.9)
Outline: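 MCF-7 cells in phenol red-free DMEM with 10% charcoal-stripped FBS exposed 6 hours to an eight-point dilution series. Propidium iodide exclusion imaged; curves fitted bidirectionally against DMSO.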

[15] = CCTE_Harrill_HTTr_Viability_PRF_DMEM_12hr: (Pilot) CCTE's 12-hour Cell Viability Assessment for the High-Throughput Transcriptomics (HTTr) Platform, in MCF-7 cells cultured in phenol red-free DMEM + 10% charcoal-stripped fetal bovine serum, Harrill Lab (AID 2283977; active = hit-call score of the fitted dose curve at least 0.9, where 1 is the maximum; inactive = score below 0.9)
Outline: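 MCF-7 cells in phenol red-free DMEM with 10% charcoal-stripped FBS exposed 12 hours to an eight-point dilution series. Viability assessed by high-content imaging of propidium iodide exclusion; bidirectional fit versus DMSO.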

[16] = CCTE_Harrill_HTTr_Viability_PRF_DMEM_24hr: (Pilot) CCTE's 24-hour Cell Viability Assessment for the High-Throughput Transcriptomics (HTTr) Platform, in MCF-7 cells cultured in phenol red-free DMEM + 10% charcoal-stripped fetal bovine serum, Harrill Lab (AID 2283980; active = hit-call score of the fitted dose curve at least 0.9, where 1 is the maximum; inactive = score below 0.9)
Outline: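 MCF-7 cells in phenol red-free DMEM with 10% charcoal-stripped FBS, eight-point dilution series, 24 h exposure. Membrane integrity by propidium iodide exclusion with high content imaging; bidirectional fit vs DMSO.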

[17] = CCTE_Harrill_HTTr_Apoptosis_DMEM_6hr: (Pilot) CCTE's 6-hour Apoptosis Assessment for the High-Throughput Transcriptomics (HTTr) Platform, in MCF-7 cells cultured in DMEM + 10% fetal bovine serum, Harrill Lab (AID 2283981; active = hit-call score of the fitted dose curve at least 0.9, where 1 is the maximum; inactive = score below 0.9)
Outline: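 Caspase-3/7 activation read by high content imaging with CellEvent Caspase 3/7 Green in MCF-7 cells (DMEM + 10% FBS), 6 h after dosing; eight-point dilution series. Bidirectional fitting relative to DMSO baseline.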

[18] = CCTE_Harrill_HTTr_Apoptosis_DMEM_12hr: (Pilot) CCTE's 12-hour Apoptosis Assessment for the High-Throughput Transcriptomics (HTTr) Platform, in MCF-7 cells cultured in DMEM + 10% fetal bovine serum, Harrill Lab (AID 2283982; active = hit-call score of the fitted dose curve at least 0.9, where 1 is the maximum; inactive = score below 0.9)
Outline: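 MCF-7 cells in DMEM + 10% FBS, exposed 12 h to an eight-point dilution series; caspase-3/7 activation imaged with CellEvent Green. Bidirectional fit versus DMSO.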

THRB (gene 7068) [19] = target: THRB (gene 7068) (UniProt P10828); assay: TOX21_TRB_BLA_Agonist_Followup_ratio: Tox21 Thyroid Hormone Receptor beta Agonism Beta-lactamase (BLA) Follow-Up Assay, Ratio (AID 2283954)
Outline: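 Human TRβ LBD–GAL4 DBD fusion in GeneBLAzer UAS-bla HEK293T cells; 11 concentrations in triplicate, 18 h at 37°C/5% CO2, T3 as agonist control. CCF4-AM substrate 2 h at room temperature; 460:530 nm ratio fitted for gain of signal versus DMSO.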

Measured: AC50

Sequence of PGR (gene 5241) (P06401 whole entry, looked up): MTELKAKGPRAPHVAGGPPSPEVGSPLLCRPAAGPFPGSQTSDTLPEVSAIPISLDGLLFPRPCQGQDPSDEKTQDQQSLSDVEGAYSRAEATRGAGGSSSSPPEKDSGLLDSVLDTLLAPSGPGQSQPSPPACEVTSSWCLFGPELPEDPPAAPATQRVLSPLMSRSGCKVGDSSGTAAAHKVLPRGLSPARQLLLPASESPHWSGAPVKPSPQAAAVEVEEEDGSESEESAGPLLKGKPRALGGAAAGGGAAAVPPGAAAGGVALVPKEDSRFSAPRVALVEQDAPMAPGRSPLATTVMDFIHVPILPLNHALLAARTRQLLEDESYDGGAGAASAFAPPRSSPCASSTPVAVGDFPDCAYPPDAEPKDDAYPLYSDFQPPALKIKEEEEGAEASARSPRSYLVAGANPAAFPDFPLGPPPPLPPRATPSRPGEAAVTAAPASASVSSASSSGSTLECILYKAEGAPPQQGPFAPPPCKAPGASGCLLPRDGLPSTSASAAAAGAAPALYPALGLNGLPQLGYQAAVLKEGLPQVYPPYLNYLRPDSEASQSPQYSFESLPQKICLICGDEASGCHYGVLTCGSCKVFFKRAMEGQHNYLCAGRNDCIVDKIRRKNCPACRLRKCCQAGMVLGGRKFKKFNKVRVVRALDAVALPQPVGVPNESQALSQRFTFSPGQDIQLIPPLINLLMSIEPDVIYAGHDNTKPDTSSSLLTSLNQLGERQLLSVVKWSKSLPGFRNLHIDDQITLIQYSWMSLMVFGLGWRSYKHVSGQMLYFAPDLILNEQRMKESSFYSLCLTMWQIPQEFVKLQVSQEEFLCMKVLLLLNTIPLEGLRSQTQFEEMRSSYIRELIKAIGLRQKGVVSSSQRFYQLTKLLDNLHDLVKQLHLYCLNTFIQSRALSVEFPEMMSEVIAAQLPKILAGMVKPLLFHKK
Sequence of THRA (gene 7067) (P10827 whole entry, looked up, the tested form may be a part): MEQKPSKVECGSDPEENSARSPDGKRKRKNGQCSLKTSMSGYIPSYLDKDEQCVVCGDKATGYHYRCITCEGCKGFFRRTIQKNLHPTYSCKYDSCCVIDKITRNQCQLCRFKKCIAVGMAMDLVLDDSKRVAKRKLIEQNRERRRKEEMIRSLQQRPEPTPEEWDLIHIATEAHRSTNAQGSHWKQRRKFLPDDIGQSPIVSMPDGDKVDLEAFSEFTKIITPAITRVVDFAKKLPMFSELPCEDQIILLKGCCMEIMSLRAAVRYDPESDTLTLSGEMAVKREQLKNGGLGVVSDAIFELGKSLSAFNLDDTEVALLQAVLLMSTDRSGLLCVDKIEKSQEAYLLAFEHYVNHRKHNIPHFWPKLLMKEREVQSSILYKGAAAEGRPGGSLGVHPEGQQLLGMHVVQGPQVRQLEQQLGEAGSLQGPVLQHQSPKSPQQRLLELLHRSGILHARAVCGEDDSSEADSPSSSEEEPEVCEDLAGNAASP
Sequence of THRB (gene 7068) (P10828 whole entry, looked up, the tested form may be a part): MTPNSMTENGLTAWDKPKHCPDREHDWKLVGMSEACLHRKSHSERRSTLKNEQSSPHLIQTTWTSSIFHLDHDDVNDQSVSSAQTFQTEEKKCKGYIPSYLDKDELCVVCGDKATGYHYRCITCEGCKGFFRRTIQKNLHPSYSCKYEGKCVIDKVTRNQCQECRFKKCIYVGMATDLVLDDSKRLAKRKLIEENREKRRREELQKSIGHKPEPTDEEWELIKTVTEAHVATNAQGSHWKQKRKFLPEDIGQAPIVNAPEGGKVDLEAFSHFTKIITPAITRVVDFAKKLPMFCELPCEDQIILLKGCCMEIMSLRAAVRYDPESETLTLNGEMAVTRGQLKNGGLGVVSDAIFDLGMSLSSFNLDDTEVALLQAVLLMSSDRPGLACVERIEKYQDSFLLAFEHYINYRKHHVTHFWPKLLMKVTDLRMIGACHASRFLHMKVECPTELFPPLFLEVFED
Sequence of Retinoic acid receptor RXR-alpha (Homo sapiens) (P19793 whole entry, looked up, the tested form may be a part): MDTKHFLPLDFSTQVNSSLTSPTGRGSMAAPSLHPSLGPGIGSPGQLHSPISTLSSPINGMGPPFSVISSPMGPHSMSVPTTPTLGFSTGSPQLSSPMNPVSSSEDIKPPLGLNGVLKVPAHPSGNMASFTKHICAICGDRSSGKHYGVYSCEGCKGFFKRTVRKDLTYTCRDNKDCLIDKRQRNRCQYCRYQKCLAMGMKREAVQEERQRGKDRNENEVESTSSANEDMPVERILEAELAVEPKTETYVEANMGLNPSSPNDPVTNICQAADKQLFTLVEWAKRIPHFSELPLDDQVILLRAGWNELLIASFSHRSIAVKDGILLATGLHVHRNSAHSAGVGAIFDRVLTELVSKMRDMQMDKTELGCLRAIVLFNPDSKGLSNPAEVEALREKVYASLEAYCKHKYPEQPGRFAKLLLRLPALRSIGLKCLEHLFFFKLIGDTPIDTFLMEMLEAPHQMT
Sequence of Thyroid hormone receptor alpha (Rattus norvegicus) + Thyroid hormone receptor beta (Rattus norvegicus) (P63059 whole entry, looked up): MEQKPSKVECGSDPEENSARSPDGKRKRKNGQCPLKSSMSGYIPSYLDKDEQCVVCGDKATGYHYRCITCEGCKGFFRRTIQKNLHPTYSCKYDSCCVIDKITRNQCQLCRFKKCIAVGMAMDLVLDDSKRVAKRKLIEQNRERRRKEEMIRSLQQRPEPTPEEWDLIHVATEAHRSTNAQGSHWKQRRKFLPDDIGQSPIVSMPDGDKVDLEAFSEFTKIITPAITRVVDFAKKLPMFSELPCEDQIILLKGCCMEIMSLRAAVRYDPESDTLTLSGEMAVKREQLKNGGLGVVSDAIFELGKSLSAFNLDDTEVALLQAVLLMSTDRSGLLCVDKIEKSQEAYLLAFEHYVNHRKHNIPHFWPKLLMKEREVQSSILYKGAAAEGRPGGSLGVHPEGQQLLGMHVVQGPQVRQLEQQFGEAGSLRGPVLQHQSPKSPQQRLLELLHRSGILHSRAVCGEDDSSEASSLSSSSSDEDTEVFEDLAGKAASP
Sequence of Thyroid hormone receptor alpha (Rattus norvegicus) + Thyroid hormone receptor beta (Rattus norvegicus) (P18113 whole entry, looked up): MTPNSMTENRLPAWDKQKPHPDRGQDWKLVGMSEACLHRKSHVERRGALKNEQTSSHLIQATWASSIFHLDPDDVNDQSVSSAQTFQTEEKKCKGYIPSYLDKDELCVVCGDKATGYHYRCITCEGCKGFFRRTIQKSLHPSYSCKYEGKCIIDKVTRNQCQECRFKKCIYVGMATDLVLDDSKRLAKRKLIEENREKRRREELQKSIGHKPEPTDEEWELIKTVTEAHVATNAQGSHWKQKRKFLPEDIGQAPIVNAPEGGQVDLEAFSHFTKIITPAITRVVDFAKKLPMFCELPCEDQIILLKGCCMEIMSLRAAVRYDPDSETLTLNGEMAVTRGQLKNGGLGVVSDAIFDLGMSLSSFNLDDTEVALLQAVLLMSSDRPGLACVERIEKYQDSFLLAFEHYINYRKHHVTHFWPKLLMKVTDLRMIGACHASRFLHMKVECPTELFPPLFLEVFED

NNC(=S)NN
inactive: [1] | THRA (gene 7067) | THRB (gene 7068) [2] | [3] | [4]

O=C1C2(Cl)C3(Cl)C4(Cl)C(Cl)(Cl)C5(Cl)C3(Cl)C1(Cl)C5(Cl)C24Cl (centres undefined)
inactive: [5] | PGR (gene 5241) [6] | [8] | [9]
active: PGR (gene 5241) [7] 33.8 µM

CC(C)(OO)c1ccccc1
inactive: THRA (gene 7067) | [10] | THRB (gene 7068) [2] | [3] | [4]

C[C@@H]1C[C@@H]([C@H](O)CC2CC(=O)NC(=O)C2)C(=O)[C@@H](C)C1
inactive: [11] | [12] | [14] | [15] | [17] | [18]
active: [13] 7.82 µM | [16] 9.42 µM

CC(C)C1CCC(Cc2ccc(Cl)cc2)C1(O)Cn1cncn1 (centres undefined)
inactive: [5] | [8] | [9]
active: PGR (gene 5241) [7] 22 µM

CC(C)(c1ccccc1)c1ccc(O)c(C(C)(C)c2ccccc2)c1
inactive: THRA (gene 7067) | THRB (gene 7068) [19] | [10] | THRB (gene 7068) [2] | [4]

C[C@]12CCC(=O)C[C@@H]1CC[C@@H]1[C@@H]2CC[C@]2(C)[C@@H](O)CC[C@@H]12
inactive: [5] | [8] | [9]

C=C(C)C(=O)[O][Sn]([CH2]CCC)([CH2]CCC)[CH2]CCC
active: THRB (gene 7068) [19] 68.3 µM | [10] 7.08 µM | [3] 116 nM | [4] 15.1 µM
inactive: THRA (gene 7067) | THRB (gene 7068) [2]

CC1(C)CCC(Cc2ccc(Cl)cc2)C1(O)Cn1cncn1 (centres undefined)
inactive: [5] | [8] | [9]
active: PGR (gene 5241) [7] 21.6 µM

Oc1ccc(-c2ccccc2)cc1
active: PGR (gene 5241) [7] 33 µM
inactive: [5] | [8]

Clc1ccc(C2(Cn3cncn3)CC(Br)CO2)c(Cl)c1 (centres undefined)
active: PGR (gene 5241) [7] 46.1 µM
inactive: [5] | [8] | [9]

Nc1ccc(-c2ccc(N)c(Cl)c2)cc1Cl
inactive: [5] | [8] | [9]
active: PGR (gene 5241) [7] 6.09 µM

CC12CC1(C)C(=O)N(c1cc(Cl)cc(Cl)c1)C2=O (centres undefined)
inactive: PGR (gene 5241) [6] | PGR (gene 5241) [7] | [8] | [9]

C[C@H]1CCCC(=O)CCC/C=C/c2cc(O)cc(O)c2C(=O)O1
inactive: [5] | PGR (gene 5241) [6] | PGR (gene 5241) [7] | [8] | [9]

C[C@]12CC[C@H](O)CC1=CC[C@@H]1[C@@H]2CC[C@]2(C)C(=O)CC[C@@H]12
inactive: [5] | PGR (gene 5241) [7] | [8] | [9]
